For orientation: AC50 means the midpoint of the concentration-response curve, whichever way the signal moves.

Read-out in experiment [1]: Vascular endothelial growth factor receptor 2 (Homo sapiens) (UniProt P35968)
The experiment in a line: BSK_4H_VEGFRII: BioMAP Diversity Plus: 4H Assay for Vascular endothelial growth factor receptor 2 (VEGFR2) Biomarker Activity (AID 2283031).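 For AC50: cell-surface VEGFR2 protein level quantified by ELISA.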 As to conditions: primary human endothelial cells (HUVEC); actives raise or lower the signal. The gist of the method:
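Primary human umbilical vein endothelial cells (4H system), 24 h exposure; cell-surface VEGFR2 measured by ELISA. Bidirectional fitting versus DMSO; cytotoxicity checked in parallel by SRB total-protein staining.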

Read-out in experiment [2]: Human Leukocyte Antigen - DR isotype (HLADR), HLA-DRA (gene 3122)
Nature of the experiment: BSK_BE3C_HLADR: BioMAP Diversity Plus: BE3C Assay for Human Leukocyte Antigen - DR isotype (HLADR) Biomarker Activity (AID 2283032). The following applies: primary human bronchial epithelial cells; actives raise or lower the signal. The procedure, abridged:
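Human primary bronchial epithelial cells in the BE3C system were exposed to chemicals for 24 h, after which HLA-DR levels were quantified by ELISA. Activity was fitted bidirectionally, gain or loss of signal, against DMSO as negative control and baseline.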

Read-out in experiment [3]: Vascular cell adhesion molecule 1 (VCAM1), VCAM1 (gene 7412)
The experiment in a line: BSK_4H_VCAM1: BioMAP Diversity Plus: 4H Assay for Vascular cell adhesion molecule 1 (VCAM1) Biomarker Activity (AID 2283033).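 For outcome: cell-surface VCAM-1 protein measured by ELISA.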 The following applies: primary human endothelial cells (HUVEC); actives raise or lower the signal. The procedure, abridged: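 Primary human umbilical vein endothelial cells were exposed to chemicals for 24 h, after which VCAM-1 was quantified by ELISA. Responses were fitted bidirectionally against DMSO as negative control and activity baseline.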

Read-out in experiment [4]: Interferon-gamma inducible Protein 10 (IP10), CXCL10 (gene 3627)
Nature of the experiment: BSK_BE3C_IP10: BioMAP Diversity Plus: BE3C Assay for Interferon-gamma inducible Protein 10 (IP10) Biomarker Activity (AID 2283034). The following applies: primary human bronchial epithelial cells; actives raise or lower the signal. The gist of the method: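 Human primary bronchial epithelial cells were exposed to chemicals for 24 hours, after which IP-10 levels were measured by ELISA. Data were fitted bidirectionally against DMSO, which served as the negative control and activity baseline.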

Read-out in experiment [5]: Monokine induced gamma interferon (MIG), CXCL9 (gene 4283)
The experiment in a line: BSK_BE3C_MIG: BioMAP Diversity Plus: BE3C Assay for Monokine induced gamma interferon (MIG) Biomarker Activity (AID 2283035). As to conditions: primary human bronchial epithelial cells; actives raise or lower the signal. The gist of the method: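 Primary human bronchial epithelial cells treated for 24 h; MIG levels measured by ELISA, fitted bidirectionally versus DMSO. Parallel SRB total-protein staining assessed cytotoxicity.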

Read-out in experiment [6]: Plasminogen activator inhibitor-1 (PAI1), SERPINE1 (gene 5054)
The experiment in a line: BSK_BE3C_PAI1: BioMAP Diversity Plus: BE3C Assay for Plasminogen activator inhibitor-1 (PAI1) Biomarker Activity (AID 2283037). As to conditions: primary human bronchial epithelial cells; actives raise or lower the signal. The procedure, abridged:
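Human primary bronchial epithelial cells were exposed to chemical for 24 h, then PAI-1 was quantified by ELISA. Activity was fitted bidirectionally relative to the DMSO negative control baseline.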

Read-out in experiment [7]: urokinase plasminogen activator (uPA), PLAU (gene 5328)
The experiment in a line: BSK_BE3C_uPA: BioMAP Diversity Plus: BE3C Assay for urokinase plasminogen activator (uPA) Biomarker Activity (AID 2283038).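 Note: uPA protein level quantified by ELISA in cell cultures; uPA read one day after compound addition.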 As to conditions: primary human bronchial epithelial cells; actives raise or lower the signal. The procedure, abridged:
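Primary human bronchial epithelial cells, uPA measured by ELISA 24 h after dosing. Bidirectional change relative to DMSO; cytotoxicity checked in parallel cultures by sulforhodamine B total-protein staining.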

Read-out in experiment [8]: Urokinase-type plasminogen activator receptor (uPAR), PLAUR (gene 5329)
The experiment in a line: BSK_BE3C_uPAR: BioMAP Diversity Plus: BE3C Assay for Urokinase-type plasminogen activator receptor (uPAR) Biomarker Activity (AID 2283039).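 For outcome: cells exposed to compound for one day before measurement.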 As to conditions: primary human bronchial epithelial cells; actives raise or lower the signal. The procedure, abridged: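 Primary human bronchial epithelial cells were dosed with chemical and harvested 24 h later; uPAR was quantified by ELISA. Activity was fitted bidirectionally against DMSO as negative control and baseline.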

Read-out in experiment [9]: Interleukin-6 (IL6), IL6 (gene 3569)
Nature of the experiment: BSK_CASM3C_IL6: BioMAP Diversity Plus: CASM3C Assay for Interleukin-6 (IL6) Biomarker Activity for (AID 2283040). As to conditions: primary human coronary artery smooth muscle cells; actives raise or lower the signal.

Read-out in experiment [10]: Interleukin-8 (IL8), CXCL8 (gene 3576)
The experiment in a line: BSK_CASM3C_IL8: BioMAP Diversity Plus: CASM3C Assay for Interleukin-8 (IL8) Biomarker Activity (AID 2283042).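 Note: IL-8 protein level quantified by ELISA.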 As to conditions: primary human coronary artery smooth muscle cells; actives raise or lower the signal.

Read-out in experiment [11]: Human Leukocyte Antigen - DR isotype (HLADR), HLA-DRA (gene 3122)
Nature of the experiment: BSK_CASM3C_HLADR: BioMAP Diversity Plus: CASM3C Assay for Human Leukocyte Antigen - DR isotype (HLADR) Biomarker Activity (AID 2283043).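 Note: cell-surface HLA-DR protein level quantified by ELISA.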 The following applies: primary human coronary artery smooth muscle cells; actives raise or lower the signal.

Read-out in experiment [12]: Macrophage colony-stimulating factor (MCSF), CSF1 (gene 1435)
The experiment in a line: BSK_CASM3C_MCSF: BioMAP Diversity Plus: CASM3C Assay for Macrophage colony-stimulating factor (MCSF) Biomarker Activity (AID 2283044).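 Note: M-CSF protein amount quantified by ELISA after 24 h exposure.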 The following applies: primary human coronary artery smooth muscle cells; actives raise or lower the signal.

Read-out in experiment [13]: Low-density lipoprotein receptor (LDLR), LDLR (gene 3949)
Nature of the experiment: BSK_CASM3C_LDLR: BioMAP Diversity Plus: CASM3C Assay for Low-density lipoprotein receptor (LDLR) Biomarker Activity (AID 2283045).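 Note: LDLR protein level on the cell surface quantified by ELISA.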 The following applies: primary human coronary artery smooth muscle cells; actives raise or lower the signal.

Read-out in experiment [14]: Monocyte Chemoattractant Protein-1 (MCP1), CCL2 (gene 6347)
The experiment in a line: BSK_CASM3C_MCP1: BioMAP Diversity Plus: CASM3C Assay for Monocyte Chemoattractant Protein-1 (MCP1) Biomarker Activity (AID 2283046).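 Note: MCP-1 level quantified by ELISA 24 h after dosing.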 As to conditions: primary human coronary artery smooth muscle cells; actives raise or lower the signal.

Experiment [15] is described as follows: BSK_CASM3C_Proliferation: Cell Proliferation Assessment in the BioMAP Diversity Plus: CASM3C Assay (AID 2283047).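 Note: sulforhodamine B total protein stain as relative cell number at 560 nm; sub-confluent cells exposed 48 h before staining; fitted both ways against DMSO so gain or loss of cell number.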 As to conditions: primary human coronary artery smooth muscle cells.
Read-out in experiment [16]: Monokine induced gamma interferon (MIG), CXCL9 (gene 4283)
Nature of the experiment: BSK_CASM3C_MIG: BioMAP Diversity Plus: CASM3C Assay for Monokine induced gamma interferon (MIG) Biomarker Activity (AID 2283048). As to conditions: primary human coronary artery smooth muscle cells; actives raise or lower the signal.

Read-out in experiment [17]: serum amyloid A (SAA), SAA1 (gene 6288)
The experiment in a line: BSK_CASM3C_SAA: BioMAP Diversity Plus: CASM3C Assay for serum amyloid A (SAA) Biomarker Activity (AID 2283049).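 Note: SAA protein level quantified by ELISA.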 The following applies: primary human coronary artery smooth muscle cells; actives raise or lower the signal.

Read-out in experiment [18]: Transforming growth factor beta 1 (TGFb1), TGFB1 (gene 7040)
Nature of the experiment: BSK_BE3C_TGFb1: BioMAP Diversity Plus: BE3C Assay for Transforming growth factor beta 1 (TGFb1) Biomarker Activity (AID 2283036). As to conditions: primary human bronchial epithelial cells; actives raise or lower the signal. The procedure, abridged: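 Human primary bronchial epithelial cells (BE3C system) were dosed with chemical and TGF-b1 levels measured by ELISA at 24 h. Activity was fitted bidirectionally relative to DMSO negative control as baseline.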

Read-out in experiment [19]: Tissue plasminogen activator (tPA), PLAT (gene 5327)
Nature of the experiment: BSK_BE3C_tPA: BioMAP Diversity Plus: BE3C Assay for Tissue plasminogen activator (tPA) Biomarker Activity (AID 2283041). The following applies: primary human bronchial epithelial cells; actives raise or lower the signal. The gist of the method: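 Human primary bronchial epithelial cells were dosed with chemical and tPA biomarker levels measured by ELISA 24 hours later. Activity was fitted bidirectionally against DMSO as negative control and baseline.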

Several values for one entry are separate records, joined by “and”; a condition that tells them apart may be missing. Identical values can stand only once. Some structures have more than one record in an assay (separate samples or runs), and their calls can disagree. Activity calls are given as the source filed them. Rule for the calls: active = hit-call score of the fitted dose curve at least 0.9, where 1 is the maximum; inactive = score below 0.9.

In the case of `CC(CCC(=O)O)(c1ccc(O)cc1)c1ccc(O)cc1`, the outcome in experiment [1], in experiment [2], in [3], in experiment [4], in experiment [5] and in [6] was inactive. The result in experiment [7], in [8], in [9], in [10], in [11] and in experiment [12] was inactive. For the same molecule, the result in experiment [13], in experiment [14], in experiment [15], in experiment [16] and in experiment [17] was inactive.

`CCCCCC1=CCCC1=O`: the outcome in experiment [1], in [2], in experiment [3], in experiment [4], in experiment [5] and in experiment [18] was inactive. Besides, the outcome in experiment [6], in experiment [7], in experiment [8], in experiment [9], in experiment [10] and in experiment [11] was inactive. Moreover, the result in experiment [12], in experiment [13], in experiment [14], in experiment [15], in [16] and in [17] was inactive.

Take `c1ccc(Nc2cccc3ccccc23)cc1`: the AC50 was 33.2 µM (active) and 32.2 µM (active) in [1]; 28 µM (active) and 30.7 µM (active) in experiment [2]; 31.4 µM (active) and 28.8 µM (active) in [3]; 29.1 µM (active) and 30.6 µM (active) in experiment [4]; 12.7 µM (active) and 20.4 µM (active) in experiment [6]; 35.2 µM (active) in experiment [8]. Besides, the AC50 is 13.4 µM (active) and 12.9 µM (active) in experiment [9]; 30.6 µM (active) and 32.2 µM (active) in [19]; 20 µM (active) and 149 nM (active) in [12]; 29.9 µM (active) and 28.9 µM (active) in experiment [14]; 7.17 µM (active) and 25.9 µM (active) in experiment [15]. Further, the outcome in experiment [5], in [7], in [8], in [10], in [11] and in [13] was inactive. Besides, the outcome in experiment [16] and in experiment [17] was inactive.

Regarding `Oc1ccc(/C=C/c2cc(O)cc(O)c2)cc1`, the result in experiment [1], in experiment [3], in [5], in experiment [18], in [6] and in experiment [7] was inactive. The result in [10], in experiment [11], in experiment [12], in experiment [13], in experiment [14] and in experiment [16] was inactive. The AC50 in [2] is 20 µM (active); in experiment [8] it was 11.1 µM (active); in experiment [9], 13.6 µM (active); in [15], 10.5 µM (active); in experiment [17], 15.9 µM (active).

Regarding `Cc1ccc([N+](=O)[O-])cc1N`, the result in [1], in experiment [2], in experiment [3], in experiment [4], in [5] and in experiment [18] was inactive. The outcome in [6], in experiment [7], in experiment [8], in experiment [9], in experiment [10] and in experiment [11] was inactive. The outcome in experiment [12], in experiment [13], in experiment [14], in [15], in experiment [16] and in experiment [17] was inactive.

As for `Oc1ccccc1Cc1ccccc1O`, the result in experiment [1], in experiment [2], in [3], in [4], in [5] and in experiment [6] was inactive. Further, the outcome in experiment [7], in experiment [8], in experiment [9], in experiment [10], in experiment [11] and in experiment [12] was inactive. The outcome in [13], in experiment [14], in experiment [15], in [16] and in experiment [17] was inactive. Besides, in experiment [6], the AC50 is 18 µM (active).

For the molecule `Fc1ccc(Br)cc1`, the result in experiment [1], in experiment [2], in [3], in experiment [4], in experiment [5] and in [18] was inactive. The outcome in experiment [6], in experiment [7], in [8], in experiment [9], in [10] and in [11] was inactive. Moreover, the outcome in experiment [12], in [13], in experiment [14], in experiment [15], in [16] and in experiment [17] was inactive.

The values above are taken from PubChem BioAssay (EPA / NIEHS).
